Several values for one entry are separate records, joined by “and”; a condition that tells them apart may be missing. Equal values may be shown once. Records with an inconclusive call do not appear. A call without a number means that no potency is given here. A structure can be active in one record and inactive in another. Activity calls are given as the source filed them. The call rests on the fitted dose curve; in most records, active means well fitted activation curve with a large enough effect in the signal ratio in the repeat runs (not every such curve was filed as active); inconclusive means weak or mixed curves; inactive means flat fitted curve, though single readings scatter; the % refers to the signal ratio.
Experiment: qHTS assay to identify small molecule agonists of H2AX (AID 1224845)
Details: CHO-K1 phospho-H2AX Ser139 HTRF, 3 h; series mostly up to 154 µM
From the text: National Center for Advancing Translational Sciences [NCATS]
NIH Chemical Genomics Center [NCGC]
U.S. Environmental Protection Agency [EPA]
National Institutes of Environmental Health Sciences [NIEHS]
National Toxicology Program [NTP]
U.S. Food and Drug Administration [FDA]
HTRF phospho-H2AX (Ser139) assay (Cisbio Bioassays, US) enables the quantitative detection of the histone variant H2AX when phosphorylated on serine 139. When double-stranded DNA breaks, either by ionizing radiation or endogenous physiological processes, H2AX becomes phosphorylated at Ser139. This phospho-Ser139 serves as a sensitive biomarker for the detection of such breaks, localizing the site of DNA repair. So, HTRF phospho-H2AX Ser139 is a pertinent assay to study genome stability, the cell cycle, DNA repair, and it serves as a biomarker for cancer, and to understand aging. Wild type CHO-K1 cells were used to identify the inducers of Phospho-H2AX Ser 139 from the Tox21 10K compound collections.
Tox21 Assay Protocol Summary:
The CHO-K1 cells suspended in culture medium containing 10% FBS were dispensed at 1000 cells/ 3 ul/well in 1536-well white wall/solid bottom plates (Greiner Bio-One North America, NC) using a Multidrop Combi (Thermo Fisher Scientific Inc., Waltham, MA). After the assay plates were incubated at 37C overnight, 23 nl of compounds at 15 concentrations (from 5-48 columns) or positive control (from 1 to 4 columns) were transferred to the assay plates using a Pintool station (Wako, San Diego, CA) into each well resulting in a final DMSO concentration of 0.76%. After 3hr incubation at 37C, 1 uL/well Supplemented Lysis buffer (diluted 100 fold blocking reagent in lysis buffer) (HTRF Phospho-H2A.X (S139) Assay kit from Cisbio US Inc., Bedford, MA) was added using a Flying Reagent Dispenser (FRD) (Aurora Discovery, CA). After 10sec spin at 1000 rpm in a plate centrifuge, the assay plates were incubated at room temperature for 30 min. Then followed by the addition of 1 uL/well detection buffer (containing a mixture of two antibodies, one labeled with cryptate, Anti pH2AX (S139)-K and another labeled with d2, Anti H2AX-d2) using FRD. After incubation at room temperature for 24 hr, the time resolved fluorescence at excitation 320 nm and emissions at 665 nm and 620 nm was measured using an Envision plate reader (PerkinElmer, Waltham, MA).
Potency means the concentration at half of the fitted maximal effect.

Structure (SMILES)	Potency
NN=C(N)N	inactive
CC(C)=CC1C(C(=O)OCN2C(=O)C3=C(CCCC3)C2=O)C1(C)C (stereo not given)	inactive
O=C(O)CF	inactive
O=NN1CCOCC1	inactive
N#CCCCCC#N	inactive
Clc1ccc(C(Cl)(Cl)Cl)cc1	inactive
CCOC(=O)c1ccccc1N	inactive
N#Cc1nn(-c2c(Cl)cc(C(F)(F)F)cc2Cl)c(N)c1S(=O)C(F)(F)F (stereo not given)	inactive
CCCCSP(=O)(SCCCC)SCCCC	inactive
COc1ccc(CO)cc1	inactive
Cc1ccc(N=CN(C)C=Nc2ccc(C)cc2C)c(C)c1	inactive
c1ccc(C2CO2)cc1 (stereo not given)	inactive
O=S(=O)(O)C(F)(F)C(F)(F)C(F)(F)C(F)(F)C(F)(F)C(F)(F)C(F)(F)C(F)(F)F	inactive
ClC(Cl)(Cl)c1ccccc1	inactive
CCCCC(C#N)(Cn1cncn1)c1ccc(Cl)cc1 (stereo not given)	inactive
CN(C)c1nc(=O)n(C2CCCCC2)c(=O)n1C	inactive
Clc1ccccc1-c1nnc(-c2ccccc2Cl)nn1	inactive
Oc1ccc(Cl)cc1Cl	inactive
CC(C)(C#N)N=NC(C)(C)C#N	inactive
Cl	inactive

Structure (SMILES)	Potency
COC(=O)Nc1nc2ccccc2[nH]1	inactive
CCCCCCCCCC(CC)c1ccc(S(=O)(=O)O)cc1 (stereo not given)	inactive
CC(C)(O)C#N	inactive
CC(C)(O)C(=O)Nc1ccc([N+](=O)[O-])c(C(F)(F)F)c1	inactive
CCOP(=O)(O)OCC (tested in a mixture with another compound)	inactive
C[N+](C)(C)CC(=O)O	inactive
COc1ccc(O)c(C(C)(C)C)c1	inactive
ClCc1ccccn1	inactive
[CH3][Sn]([Cl])([Cl])[Cl]	inactive
CCCCCCCC[N+](C)(CCCCCCCC)CCCCCCCC	inactive and 17.9 µM (active)
CCC[CH2][Sn]([Cl])([CH2]CCC)[CH2]CCC	358 nM (active) and 401 nM (active)
Nc1ccc2ccccc2c1	inactive
C[N+](C)(C)C	inactive
CC1=C(C(=O)Nc2ccccc2)SCCO1	inactive
CCN(CC)C(=O)C(C)Oc1cccc2ccccc12 (stereo not given)	inactive
O=C(O)c1nn(Cc2ccc(Cl)cc2Cl)c2ccccc12	inactive
OC(c1ccc(Cl)cc1)(c1cncnc1)c1ccccc1Cl (stereo not given)	91.4 µM (active) and inactive
S=c1[nH]c2ccccc2[nH]1	inactive
NC(=O)CN1CCCC1=O	inactive
N#Cc1cccnc1	inactive

Source: PubChem BioAssay (Tox21)
